# Results filed as inconclusive are left out. A number with no mark means an inactive call. Active and inactive are the calls of the source. Calls follow the shape of the dose curve; as a rule, active = well fitted activation curve with a large enough effect; inconclusive = small, poorly fitted or top-dose-only effect; inactive = no such curve, though single readings can be large or run the other way.
# Biological target: Rap guanine nucleotide exchange factor 3 (Homo sapiens) (UniProt O95398)
# Test: Confirmatory qHTS for agonist of cAMP-regulated guanine nucleotide exchange factor 3 (EPAC1) (AID 1645881); also: nearly all actives have a fitted effect of over 75% in size;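 as to activation: EPAC1 catalysed release of BODIPY-GDP from Rap1B seen as fluorescence loss; 100% = effect of cAMP agonist control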
# Details: EPAC1 Rap1B BODIPY-GDP exchange fluorescence; series mostly up to 154 µM; activation: at the top concentration
# Potency is read from the fitted curve at half-maximal effect.
# Rap guanine nucleotide exchange factor 3 (Homo sapiens), sequence (O95398 whole entry, looked up): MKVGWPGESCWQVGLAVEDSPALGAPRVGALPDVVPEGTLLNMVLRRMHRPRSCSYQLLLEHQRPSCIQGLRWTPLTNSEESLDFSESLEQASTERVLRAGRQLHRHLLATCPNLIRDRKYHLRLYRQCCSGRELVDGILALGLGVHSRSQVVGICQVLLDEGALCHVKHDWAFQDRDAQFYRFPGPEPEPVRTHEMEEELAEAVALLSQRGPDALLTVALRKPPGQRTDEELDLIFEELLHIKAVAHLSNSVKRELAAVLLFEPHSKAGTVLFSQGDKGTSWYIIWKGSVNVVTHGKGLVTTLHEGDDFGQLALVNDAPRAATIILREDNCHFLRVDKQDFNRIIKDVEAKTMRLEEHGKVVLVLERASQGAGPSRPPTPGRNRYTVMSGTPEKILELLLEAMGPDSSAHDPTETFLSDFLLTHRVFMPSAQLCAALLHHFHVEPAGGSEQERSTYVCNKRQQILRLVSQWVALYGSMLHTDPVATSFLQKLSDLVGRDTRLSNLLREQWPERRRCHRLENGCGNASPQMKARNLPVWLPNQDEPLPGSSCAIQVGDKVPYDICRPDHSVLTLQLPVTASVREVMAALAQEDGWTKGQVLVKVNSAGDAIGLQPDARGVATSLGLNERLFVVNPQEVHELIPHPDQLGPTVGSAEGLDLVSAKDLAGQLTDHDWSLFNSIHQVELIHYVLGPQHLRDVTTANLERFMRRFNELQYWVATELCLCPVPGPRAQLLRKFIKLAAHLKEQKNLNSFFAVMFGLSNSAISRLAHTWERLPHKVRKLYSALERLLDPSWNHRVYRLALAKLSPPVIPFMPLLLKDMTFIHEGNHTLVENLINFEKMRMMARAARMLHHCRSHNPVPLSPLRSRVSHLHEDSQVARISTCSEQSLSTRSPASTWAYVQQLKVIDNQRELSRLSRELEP
Compound,activation,Potency
CC1=Nc2ccccc2/C1=C/c1sc(=N)n(-c2nccs2)c1O,23.5%,–
Cc1ccccc1OCC(=O)Nc1ccc(C(=O)OCc2cc(=O)n3c(C)csc3n2)cc1,6.52%,–
Cc1ccc(C2CC2/C(=N/O)c2ccc(F)cc2)cc1 (configuration not stated),18.4%,–
O=C(O)c1ccc(NS(=O)(=O)c2ccc3c(c2)C2C=CCC2C(c2ccccc2F)N3)cc1 (configuration not stated),26.5%,–
Oc1[nH]c2ccccc2c1N=Nc1ccccc1F,6.02%,–
COC(=O)C1=CN(c2c(C)cc(C)cc2C)C(N)=C(C#N)C1c1ccccc1 (configuration not stated),21.7%,–
Cc1ccc(SCC(=O)Nc2ccccc2N2CCOCC2)cc1,4.4%,–
Cc1nc(N)sc1-c1csc(Nc2ncccn2)n1,24.6%,–
COc1ccc(/C=C2\SC(=S)N(CCC(=O)N3CCCCC3CCO)C2=O)cc1 (configuration not stated),13.9%,–
Cc1nc(NC(=O)c2c(-c3ccccc3)c(-c3ccccc3)nn(C)c2=O)sc1C,4.06%,–
O=S(=O)(c1cccc2ccccc12)N1CCCCC1,19.8%,–
COc1ccc(NC(=O)COC(=O)CCCOc2ccc(Cl)cc2Cl)cc1Cl,19.9%,–
Cc1nc2c(C(=O)NCc3ccccc3Cl)c[nH]n2c(=O)c1Cc1cccc(Cl)c1,-10.1%,–
Cc1ccc(CNC(=O)c2cccc3c2C(=O)c2ccc(N4CCCCC4)cc2S3(=O)=O)cc1,–,11.2 µM (active)
COc1ccccc1/C=C(/C(=O)OCC(=O)Nc1ccc(N(C)C)cc1)c1ccccc1,14.7%,–
COC(=O)c1ccc2nc(-c3cccc(Br)c3)c(Cc3ccccc3)n2c1,18.4%,–
O=C(O)c1cccc(Cn2c(Cl)c(/C=N/NC(=O)c3cc4ccccc4cc3O)sc2=O)c1,11.6%,–

# From PubChem BioAssay (NCATS)
